Abs 340nm – absorbance at 340 nm | compound absorbance at 340 nm, fold over control | fold change at 10 µM | 65,000 tested, under 10 active;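 active = at 10 µM dose, initial 340 nm absorbance at least 2 fold that of control wells; inactive = change under 2 fold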;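 note: initial absorbance extrapolated from kinetic A340 decline of NADH oxidation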
NADH coupling – inhibitors of enzymes used to reach an NAD/NADH endpoint. AID 774. IC50, µM (top dose mostly 10 µM). hit rate 0.02% among 65,000. coupled PK/LDH NADH assays, four targets;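 active = single-dose screening hits from any of four coupled enzyme assays that gave an IC50 when retested across doses; inconclusive = no clear call, values can overlap the other calls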;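 note: the DPM-DC format reads NADH fluorescence rather than 340 nm absorbance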
mHtt clearance – mutant huntingtin protein clearance. HeLa Exon1htt(103Q)mCFP, aggregate imaging; zero = plate's median compound well. inhibition, % at 1.5 µM. hit rate 0.42% among 47,000;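 active = inhibition of aggregate fluorescence above about 70%, also judged a hit by eye on the cell image, limit read from the data, passing the limit was not always enough; inconclusive = no rule stated for this call; inactive = not judged a hit on image review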;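 note: cells exposed to compound for three days before fixation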
M1 antagonist – antagonists of rat M1 muscarinic receptor; P08482; CHO-M1 cells, Fluo-4 calcium, ACh EC80 antagonist mode; hits give low values; B-score at 10 µM; hit rate 3.4% among 64,000; AID 628;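 active = calcium fluorescence response, raw or row-and-column corrected B-score, differing from the plate sample mean either way at a set confidence level, mostly lower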
Target sequence (P08482 whole entry, looked up): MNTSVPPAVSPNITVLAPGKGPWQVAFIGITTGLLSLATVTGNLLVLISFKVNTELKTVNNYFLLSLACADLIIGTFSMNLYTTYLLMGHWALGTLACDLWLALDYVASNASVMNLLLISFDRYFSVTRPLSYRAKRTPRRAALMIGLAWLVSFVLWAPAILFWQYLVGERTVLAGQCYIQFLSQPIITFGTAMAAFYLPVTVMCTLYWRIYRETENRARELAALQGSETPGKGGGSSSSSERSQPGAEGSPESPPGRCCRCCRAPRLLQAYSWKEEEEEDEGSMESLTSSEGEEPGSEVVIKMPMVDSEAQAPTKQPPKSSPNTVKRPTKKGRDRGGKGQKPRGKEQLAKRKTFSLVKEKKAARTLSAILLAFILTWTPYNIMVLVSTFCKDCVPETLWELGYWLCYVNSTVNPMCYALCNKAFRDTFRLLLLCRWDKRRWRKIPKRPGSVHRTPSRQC
M1 agonist – agonists of M1 muscarinic receptor. hit rate 3% among 64,000. B-score at 10 µM. CHO-M1 cells, Fluo-4 calcium fluorescence, agonist mode; hits give high values;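 active = fluorescence rise, raw or as B-score row- and column-corrected plate score, outside the 99.7% band of its plate's samples, either direction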
Fluor 339 460 – intrinsic fluorescence of library compounds, ex339/em460 – biochemical, MLSMR library, data from DPM-DC assay, artefact control, profiling panel; compound autofluorescence, ex339/em460 nm, NADH buffer; hits give high values; 1 = no-compound wells, NADH background; fluorescence fold increase at 10 µM; hit rate 5.5% among 65,000; AID 709;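 active = at 10 µM, mean starting fluorescence two-fold or more over control wells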;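 note: signal is the first read of a kinetic run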
M1 antag confirm – M1 muscarinic receptor (rat) antagonism, confirmed | AID 677 | calcium response (max-min fluorescence) at 10 µM | hit rate 43% among 1,700 | CHO-M1 cells, Fluo-4 calcium, ACh EC80 antagonism; hits give low values | shares compounds with M1 antagonist;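 active = calcium response below the same-plate mean of wells given acetylcholine alone at its 80%-effect dose, minus 3 SD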
mGluR4 antag – mGluR4 (human) activity, M1 antagonist secondary assay. shares compounds with M1 antagonist. CHO-mGluR4 calcium flux, Fluo-4 fluorescence, glutamate EC80; hits give low values. fluorescence response (max-min) at 10 µM. hit rate 0.9% among 1,700. AID 678;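 active = fluorescence response below the plate's average for near-maximal glutamate wells, less 3 SD of those wells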;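 note: raw unnormalized fluorescence span taken in the window right after glutamate addition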
Of the large screens only hits and unclear results are named; the others gave an inactive call (follow-up assays come after a bar, where shown). Hits are enriched below; roughly 9.3% of the tested compounds scored in any of these assays.

CCOc1ccc(C2=Nn3c(nnc3-c3ccccn3)SC2)cc1	M1 antagonist -3.15 | M1 antag confirm inactive | mGluR4 antag inactive
CCCCOc1ccccc1NC(=O)CC1SC(=NCC)N(CC)C1=O (configuration not stated)	M1 antagonist -2.8 (no result: mHtt clearance) | M1 antag confirm inactive | mGluR4 antag inactive
CC(C)N1C(=O)C2ON(c3ccccc3)C(c3cccs3)C2C1=O (configuration not stated)	M1 antagonist -3.77 | M1 antag confirm inactive | mGluR4 antag inactive
O=C(CSc1nnc(-c2ccc(S(=O)(=O)N3CCCC3)cc2)o1)NCc1ccco1	none (no result: mHtt clearance)
Cc1ccc(C(C(=O)NCCc2ccccc2)N(C(=O)c2csnn2)C2CC2)o1 (configuration not stated)	none (no result: mHtt clearance)
Cc1ccc2nc(N3CCN(C(=O)c4cccs4)CC3)c(C#N)cc2c1	M1 antagonist -2.25, Fluor 339 460 2.44 (no result: mHtt clearance) | M1 antag confirm inactive | mGluR4 antag inactive
CCCCCOc1ccc(C(=O)NCC(=O)NCC(=O)OCC)cc1	none
Cc1ccc(-c2cc(C(=O)NCc3ccc4c(c3)OCO4)[nH]n2)c(O)c1C	M1 antagonist -1.6 (no result: mHtt clearance) | M1 antag confirm inactive | mGluR4 antag inactive
CCOC(=O)CC1C(=O)NCCN1C(=O)Nc1ccccc1 (configuration not stated)	M1 antagonist -2.2 | M1 antag confirm inactive | mGluR4 antag inactive
CCN1CCN(c2ccc(NC(=O)COc3ccccc3Cl)cc2)CC1	M1 antagonist -9 (no result: mHtt clearance) | M1 antag confirm 322 | mGluR4 antag inactive
Cc1cccc(Nc2nc(N)nc(CN3CCN(c4ccccc4)CC3)n2)c1	none (no result: mHtt clearance)
Cc1ccccc1NC(=O)C1CCN(c2cc(-c3ccccc3)nc3ncnn23)CC1	none (no result: Abs 340nm, NADH coupling, M1 antagonist, M1 agonist, Fluor 339 460)
Cc1ccc(-n2c(SCc3cn4ccsc4n3)nc3ccccc3c2=O)cc1	none
O=C(NCc1ccccn1)C1CC(c2ccc(Cl)c(Cl)c2)=NO1 (configuration not stated)	none (no result: Abs 340nm, NADH coupling, M1 antagonist, M1 agonist, Fluor 339 460)
CCOc1ccccc1NC(=O)Cn1nnc(-c2ccc(OCC)c(OCC)c2)n1	none
CCC(Sc1nc2c(cnn2-c2ccccc2)c(=O)[nH]1)C(=O)OC (configuration not stated)	M1 antagonist -2.4 (no result: mHtt clearance) | M1 antag confirm inactive | mGluR4 antag inactive
O=C(NC12CC3CC(CC(C3)C1)C2)N1CCN(C(=O)C2CCCO2)CC1 (configuration not stated)	M1 antagonist -1.8 (no result: mHtt clearance) | M1 antag confirm inactive | mGluR4 antag inactive
O=C1CC(C(=O)N2CCOCC2)C2(CCCC2)O1 (configuration not stated)	none (no result: mHtt clearance)
Cc1nc(NC2=NCN(CCCN3CCOCC3)CN2)nc2c(C)cccc12	M1 antagonist -7.4 | M1 antag confirm 48 | mGluR4 antag inactive
CCOc1cc(S(=O)(=O)NC2CCCCCC2)ccc1F	none (no result: mHtt clearance)
Cc1ccccc1Cn1c(=O)c2c(nc3n2CCN3Cc2ccco2)n(C)c1=O	none (no result: mHtt clearance)
CCNC(=O)C1CC(=O)N(Cc2ccc(F)cc2)C(=Nc2ccc(OC)cc2)S1 (configuration not stated)	none (no result: mHtt clearance)
COc1ccccc1N1CCN(C(=O)c2sc3nc(-c4ccccc4)cn3c2C)CC1	M1 antagonist -3.5 (no result: mHtt clearance) | M1 antag confirm inactive | mGluR4 antag inactive
Fc1ccc(Sc2cc(Cl)c(-c3ccccc3)nn2)cc1	none (no result: Abs 340nm, NADH coupling, M1 antagonist, M1 agonist, Fluor 339 460)
CC(CCc1ccco1)NC(=O)CSc1cc(=O)n(C)c2ccccc12 (configuration not stated)	none
COc1nnc(-c2ccc(N3CCCCC3)c(NC(C)=O)c2)c2ccccc12	none (no result: Abs 340nm, NADH coupling, M1 antagonist, M1 agonist, Fluor 339 460)
Cc1cc(C)n2c(SC/C(O)=C(\C#N)c3nc4ccccc4[nH]3)nnc2n1	none (no result: mHtt clearance)
COc1ccccc1N1CCN(C(=O)CCCn2c(=O)[nH]c3ccsc3c2=O)CC1	M1 antagonist -4.2 | M1 antag confirm inactive | mGluR4 antag inactive
CCN1CCN(C(=O)c2oc(=O)c3ccccc3c2-c2ccc(C)cc2)CC1	M1 antagonist -1.8 (no result: mHtt clearance) | M1 antag confirm 320 | mGluR4 antag inactive
COc1cccc(C(=O)NCC2CCCO2)c1 (configuration not stated)	none (no result: mHtt clearance)
CC(C)CCNC(=O)Cn1c(=O)oc2cc(S(=O)(=O)N3CCc4ccccc43)ccc21	M1 antagonist -4.5 | M1 antag confirm 478 | mGluR4 antag inactive
CN1CCCN=C1COC(=O)C(O)(c1ccccc1)C1CCCCC1 (configuration not stated)	M1 antagonist -15.7 (no result: mHtt clearance) | M1 antag confirm 25.9 | mGluR4 antag inactive
Cc1cc(N2CCC(N(C)C3CCCC3)CC2)nc2cc(O)ccc12	M1 antagonist -0.69, Fluor 339 460 2.17 (no result: mHtt clearance) | M1 antag confirm 579 | mGluR4 antag inactive
c1cnc(Oc2ccc(-c3nnco3)cc2)cn1	none
CN(C)/C=N/c1c(C#N)cnn1-c1ccccc1	none
O=C(Nc1ccc(Cl)cc1)N(C1=NCCC1)c1ccc(OC(F)F)cc1	none (no result: Abs 340nm, NADH coupling, M1 antagonist, M1 agonist, Fluor 339 460)
O=C(/C=C/c1c(Cl)cccc1Cl)n1cccn1	none (no result: Abs 340nm, NADH coupling, M1 antagonist, M1 agonist, Fluor 339 460)
O=C(Cn1c(=O)oc2cc(S(=O)(=O)N3CCc4ccccc43)ccc21)NC1CCCC1	M1 antagonist -4.3 | M1 antag confirm 503 | mGluR4 antag inactive
O=C(Nc1cccnc1)c1ccc2snnc2c1	none
Cc1cc2cc(CN(Cc3ccc4c(c3)OCO4)C(=O)c3ccco3)c(=O)[nH]c2cc1C	none
COc1cccc2cc(C(=O)N3CCN(C45CC6CC(CC(C6)C4)C5)CC3)c(=O)oc12	M1 antagonist -1.76 | M1 antag confirm 412 | mGluR4 antag inactive
CCN1CCN(c2ccc(NC(=O)c3cccnc3)cc2Cl)CC1	M1 antagonist -3.6 (no result: mHtt clearance) | M1 antag confirm 460 | mGluR4 antag inactive
CCOC(=O)N1CCC(Nc2c(NCCN3CCN(Cc4ccccc4)CC3)c(=O)c2=O)CC1	M1 antagonist -6.7 | M1 antag confirm inactive | mGluR4 antag inactive
Cc1cc2nc(NC3=NCN(CCCN4CCOCC4)CN3)nc(C)c2cc1C	M1 antagonist -14 (no result: mHtt clearance) | M1 antag confirm 22 | mGluR4 antag inactive
CCOC(=O)C(C)(C)C(=O)C(C)(C)C(O)c1ccccn1 (configuration not stated)	none
Cc1ccc(Nc2nc(OC(C(F)(F)F)C(F)(F)F)nc(N3CCOCC3)n2)cc1	M1 antagonist -3.7 | M1 antag confirm inactive | mGluR4 antag inactive
CCOC(=O)C1CCN(C(=O)C2CCN(S(=O)(=O)c3cc(Cl)ccc3Cl)CC2)CC1	none
Cc1cc(C)n2nc(SCc3cc(=O)n4ccccc4n3)nc2n1	none (no result: mHtt clearance)
CCCn1c(SCC(=O)N2c3ccccc3CCc3ccccc32)nc2c1c(=O)n(C)c(=O)n2C	none (no result: Abs 340nm, NADH coupling, M1 antagonist, M1 agonist, Fluor 339 460)
Cc1cc(Cl)ccc1OCCCC(=O)NC1CCN(C)CC1	M1 antagonist -2.87 (no result: mHtt clearance) | M1 antag confirm 479 | mGluR4 antag inactive
